The entries come from a sample that favours hits as a whole.
BLM inh = qHTS Assay for Inhibitors of Bloom's syndrome helicase (BLM); RecQ-like DNA helicase BLM (Homo sapiens), P54132; recombinant BLM DNA unwinding, fluorescence dequenching; Potency, µM (doses to about 56.1 µM), for the others: at the top dose activity change, negative = inhibition, actives largely listed as inhibitors; 0.2% of 350,000 active;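 also: plate controls were vehicle for no effect and no enzyme for full effect; nearly all actives have a fitted effect of over 35% in size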
GCN5L2 inh = qHTS Assay for Inhibitors of GCN5L2 | GCN5L2 HAT assay, ThioGlo1 CoA-SH fluorescence | Potency, µM (titrated, usually from 58.9 µM), for inactives: top-dose activity change, negative = inhibition, hits mostly inhibitors | 0.21% of 390,000 active | AID 504327, 2011
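ThioGlo1-coupled HAT assay: 20nM GCN5L2, 70uM acetyl-CoA, 75uM H3(1-25) peptide, pH 7.5. Fluorescence read at 340/540nm at start and after 20 min at room temperature.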
APE1 inh = qHTS Assay for Inhibitors of the Human Apurinic/apyrimidinic Endonuclease 1 (APE1) | AID 2517, 2012 | 0.35% of 350,000 active | recombinant APE1, TAMRA/BHQ-2 abasic DNA cleavage fluorescence | DNA repair nuclease/redox regulator APEX1 (Homo sapiens), P27695 | Potency, µM (top dose mostly 65.8 µM), for the others: at the top dose activity change, negative = inhibition, hits mostly inhibitors;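 also: plate controls were vehicle for no effect and reference inhibitor for full effect; nearly all actives have a fitted effect of over 55% in size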
Target sequence (P27695 whole entry, looked up): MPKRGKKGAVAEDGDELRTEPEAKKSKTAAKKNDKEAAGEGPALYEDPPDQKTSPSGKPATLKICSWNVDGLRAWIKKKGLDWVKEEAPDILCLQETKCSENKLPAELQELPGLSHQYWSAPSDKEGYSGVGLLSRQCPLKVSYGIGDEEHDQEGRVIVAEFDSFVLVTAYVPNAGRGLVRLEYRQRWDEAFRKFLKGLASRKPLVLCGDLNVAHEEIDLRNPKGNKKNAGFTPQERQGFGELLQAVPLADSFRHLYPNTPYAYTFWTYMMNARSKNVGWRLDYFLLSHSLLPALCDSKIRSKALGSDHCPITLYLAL
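Readout is kinetic fluorescence (ex 525, em 598 nm) from cleavage of 50 nM TAMRA/BHQ-2 THF abasic duplex by 0.75 nM APE1, compound added 15 min beforehand at RT.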
RECQ1 helicase = qHTS Assay for Inhibitors of RecQ-Like Dna Helicase 1 (RECQ1) | Potency, µM (series often up to 57.3 µM), for inactives: at the top dose activity, negative = inhibition, actives largely listed as inhibitors | RECQ1 DNA unwinding, red fluorescence kinetic read | AID 2549, 2010 | 0.54% of 240,000 active;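 also: plate controls were vehicle for no effect and no enzyme for full effect; nearly all actives have a fitted effect of over 30% in size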
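50 nM RECQ1T1 preincubated 15 min with compound in Tris pH 8.0 buffer with MgCl2, DTT, Tween-20 and 2.5 ug/ml poly(dI-dC); started with 200 nM TAMRA/BHQ-2 forked duplex and 2 mM ATP. Unwinding read as fluorescence (525/598 nm), two reads 2 h apart.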
KDM4E inh = qHTS Assay for Inhibitors of Human Jumonji Domain Containing 2E (JMJD2E) | Lysine-specific demethylase 4E (Homo sapiens), B2RXH2 | JMJD2E catalytic domain, FDH-coupled NADH fluorescence (FDH is formaldehyde dehydrogenase) | Potency, µM (titrated, usually from 57.1 µM), without a hit: at the top dose activity change, negative = inhibition, usual class: inhibitors | 1.6% of 230,000 active; active = well fitted inhibition curve with a large enough effect, not every such curve was filed as active; inconclusive = small, poorly fitted or top-dose-only effect, or another doubt; inactive = no such curve, though single readings can be large or run the other way;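 also: 0% = wells with enzyme and -100% = buffer wells without enzyme; nearly all actives have a fitted effect of over 50% in size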
Target sequence (B2RXH2 1-337 limits assumed): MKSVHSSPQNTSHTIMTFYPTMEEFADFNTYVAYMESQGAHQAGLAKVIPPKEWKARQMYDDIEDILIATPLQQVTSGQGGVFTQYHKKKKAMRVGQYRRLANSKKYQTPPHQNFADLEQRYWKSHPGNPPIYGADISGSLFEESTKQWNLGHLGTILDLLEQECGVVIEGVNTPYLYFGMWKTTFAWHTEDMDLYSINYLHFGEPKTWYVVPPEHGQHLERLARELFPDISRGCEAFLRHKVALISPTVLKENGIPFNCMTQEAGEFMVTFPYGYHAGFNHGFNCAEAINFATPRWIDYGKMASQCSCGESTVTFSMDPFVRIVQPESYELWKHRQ
TDP1 block = qHTS Assay for Inhibitors of Tyrosyl-DNA Phosphodiesterase (TDP1) | Tyrosyl-DNA phosphodiesterase 1 (Homo sapiens), Q9NUW8 | recombinant TDP1, AlphaScreen DNA substrate cleavage | Potency, µM (titrated, usually from 130 µM), for inactives: top-dose activity change, negative = inhibition, hits mostly inhibitors | 0.28% of 350,000 active; also: nearly all actives have a fitted effect of over 40% in size
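Enzyme-compound mixtures sat 15 min at room temperature, followed by a 5 min reaction with 15 nM final substrate and 10 min with AlphaScreen beads. Recombinant human Tdp1 was used at 1 nM final.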
Numbers without * were called inactive; ! = a repeat was not active; [ ] = remark or other dose. Unless noted, calls follow the shape of the dose curve; as a rule, active = well fitted curve in the direction sought with a large enough effect; inconclusive = small, poorly fitted or top-dose-only effect, or another doubt; inactive = no such curve, though single readings can be large; an effect the other way counts as inactive or inconclusive. Unless noted, % is scaled to controls: 0 for no effect and ±100 for the full control effect; potency is read from the fitted curve at half-maximal effect.

For Cc1ccc(/C=C2/C(=O)ON=C2c2ccccc2)o1 the results were BLM inh -6%, GCN5L2 inh inconclusive, APE1 inh 2%, RECQ1 helicase -20%, KDM4E inh 0% and TDP1 block -1%.
For CCCCCCCCC/C=C/CC1CC(=O)OC1=O (stereo unspecified) the results were APE1 inh 2%, RECQ1 helicase -2% and TDP1 block 5%.
Screening Cc1nccc2oc(=O)c(NC(=O)c3ccc(Cl)cc3)cc12 returned BLM inh -3%, GCN5L2 inh -5%, APE1 inh -5%, RECQ1 helicase inactive, KDM4E inh 5% and TDP1 block -6%.
Screening CC1=NOC(=O)/C1=C/c1ccc(O)cc1 returned BLM inh -2%, GCN5L2 inh -4%, APE1 inh -3%, RECQ1 helicase inactive, KDM4E inh 28µM* and TDP1 block -4%.
`COCCNc1ncnc2ccc(-c3ccccc3C)cc12` gave BLM inh -3%, GCN5L2 inh inconclusive, APE1 inh -4% and RECQ1 helicase -5%.
Screening Cc1cc(C(=O)NNC(=S)NC(=O)/C=C/c2ccccc2Cl)n[nH]1 returned BLM inh -11%, GCN5L2 inh -7%, APE1 inh 2%, RECQ1 helicase -2%, KDM4E inh 7.9µM* and TDP1 block 11%.
Cc1nnc(N/N=C/c2ccc(-c3ccc(Br)cc3)o2)n1N was read as BLM inh -6%, GCN5L2 inh -1%, APE1 inh -12%, RECQ1 helicase -3%, KDM4E inh 5.6µM* and TDP1 block 8%.
COc1ccc2c(c1OC)C(=O)N1c3ccccc3C(=O)N(Cc3ccco3)C21 (stereo unspecified) was read as TDP1 block 0%.
CC1CC2OC2/C=C\C=C/C(=O)Cc2c(Cl)c(O)cc(O)c2C(=O)O1 (stereo unspecified) was read as BLM inh -2%, GCN5L2 inh -3%, APE1 inh 0%, RECQ1 helicase -3% and TDP1 block 2%.
`CN1COc2ccc3ccccc3c2C1` gave BLM inh 2%, GCN5L2 inh -6%, APE1 inh 1%, RECQ1 helicase -4%, KDM4E inh 14µM* and TDP1 block 0%.
Screening O=C(NN(C(=O)c1ccccc1)c1ccccc1)c1ccccc1 returned BLM inh -6%, GCN5L2 inh -1%, APE1 inh -11%, RECQ1 helicase 2%, KDM4E inh 18% and TDP1 block 71µM*.
O=C(c1ccccc1O)N(Cc1ccccc1)Cc1ccccc1 was read as TDP1 block 1%.
Screening Cc1cc(C(=O)N/N=C/c2cc(Br)cc([N+](=O)[O-])c2O)c2ccccc2n1 returned BLM inh 4%, GCN5L2 inh -6%, APE1 inh -3%, RECQ1 helicase -5%, KDM4E inh 6.3µM* and TDP1 block 11%.
Screening Nc1ccccc1C#CCCCCO returned BLM inh -1%, GCN5L2 inh 1%, APE1 inh 17%, RECQ1 helicase -16%, KDM4E inh 20µM*! and TDP1 block 7%.
For COc1ccc(C2c3c(nc(Cc4ccccc4)[nH]c3=O)Oc3ccc4ccccc4c32)cc1OC (stereo unspecified) the results were TDP1 block 2%.
`O=C(N/N=C\c1ccc2c(c1)OCO2)c1cncc(Br)c1` gave BLM inh -1%, GCN5L2 inh -13%, APE1 inh -8% and TDP1 block 50µM*.
For COc1cccc(C2c3c(ncn(-c4ccccc4C(C)(C)C)c3=N)Oc3ccc4ccccc4c32)c1 (stereo unspecified) the results were TDP1 block 4%.
`C=CCOc1c(CNc2ccc3[nH]c(=O)[nH]c3c2)cccc1OC` gave BLM inh 1%, GCN5L2 inh -6%, APE1 inh 4%, RECQ1 helicase inactive, KDM4E inh 20µM* and TDP1 block 6%.
Screening COc1cc2c(cc1OC)[C@@H](c1ccccc1)CN(C)CC2 returned APE1 inh -2%.
`COc1ccc(OC)c(NC2c3ncccc3C(=O)N2Cc2ccco2)c1` (stereo unspecified) gave BLM inh -4%, GCN5L2 inh 0%, APE1 inh -5%, RECQ1 helicase inactive, KDM4E inh 1% and TDP1 block 3%.
`Cc1ccc(-c2cc(C(=O)O)c3cc(Br)ccc3n2)o1` gave BLM inh 3%, GCN5L2 inh inconclusive, APE1 inh -3%, RECQ1 helicase inconclusive and KDM4E inh inconclusive.
`Cc1ccccc1OCCN1CCCC1` gave BLM inh 0%, GCN5L2 inh -4%, APE1 inh 5% and TDP1 block 79µM*.
`Cc1nc(N=Nc2cc([N+](=O)[O-])ccc2Cl)c(COP(=O)(O)O)c(C=O)c1O` gave BLM inh 0%, GCN5L2 inh inconclusive, APE1 inh 35µM*, RECQ1 helicase 28µM* and TDP1 block 6%.
Screening Oc1cccc(/C=N/Nc2ncnc3c2ncn3Cc2ccccc2)c1 returned BLM inh 6%, GCN5L2 inh -6%, APE1 inh -1%, RECQ1 helicase -4%, KDM4E inh -3% and TDP1 block 2%.
For CC1(C)CCC[C@@](C)([C@H]2CC[C@]3(C)[C@@H]2[C@H](O)C[C@@H]2[C@@]4(C)CC[C@H](O)C(C)(C)[C@@H]4CC[C@]23C)O1 the results were BLM inh -8%, GCN5L2 inh -9%, APE1 inh 1%, RECQ1 helicase -1% and TDP1 block 3%.
